ALR H2O2 inh: inhibitors of human ALR sulfhydryl oxidase, primary screen, biochemical, H2O2 detection, HRP-luminol luminescence, single point; AID 485317, 2010; purified ALR, DTT oxidation; actives 3.8% (n = 290,000); FAD-linked sulfhydryl oxidase ALR (Homo sapiens), P55789; inhibition, % (concentration not given with the values);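 active means mean replicate inhibition above about 79%, with every replicate also reaching it, limit read from the data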
Target sequence (P55789 whole entry, looked up): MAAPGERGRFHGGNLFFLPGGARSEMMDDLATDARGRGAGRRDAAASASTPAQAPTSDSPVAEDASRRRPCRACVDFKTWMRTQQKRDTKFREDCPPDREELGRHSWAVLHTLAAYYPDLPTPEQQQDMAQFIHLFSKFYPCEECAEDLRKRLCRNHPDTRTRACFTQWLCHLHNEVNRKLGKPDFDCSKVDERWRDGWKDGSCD
A1 inh: caspase 3/7 activation in MEF A1-2A-BIM cells, primary screen, A1 inhibitor project, cell-based, luminescence, HTS; Caspase-Glo 3/7 luminescence, 3 h; percent of clofoctol response, vehicle zero; caspase activation, % (no concentration beside the values); actives 0.066% (n = 330,000); AID 2462, 2010;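 active means over half of replicate activation scores above 10%, or exactly half above 10 with the replicate mean above 10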
VLA-4 inh: inhibition in human VLA-4 binding assay, primary screen, VLA-4 allosteric modulator project, MLPCN library, flow cytometry, VLA-4 expressing cells; ligand binding flow cytometry; inhibition, % (about 7 µM as worked out from the volumes in the protocol); actives 0.2% (n = 330,000); AID 2557, 2010; in the data active means inhibition above about 50%
Efflux pump mplx: inhibitors of Candida efflux pumps in yeast, primary screen, S. cerevisiae, Nile Red, multiplex; inhibition, % at 10 µM; S. cerevisiae Candida pump triplex; actives 0.44% (n = 330,000);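 active means plate passing quality check with inhibition over a set limit, or well fluorescence over plate mean plus 4 SD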;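 further: Nile Red retained in pooled yeast measured as flow cytometry median fluorescence; 0% = buffer negative control and 100% = Enniatin B positive control; higher means more Nile Red kept so more efflux inhibition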
SUMO Mot1 rescue: yeast Mot1-301 growth rescue at high temperature, primary screen, SUMOylation pathway inhibitor project, S. cerevisiae, ATP luminescence, 38.5C; S. cerevisiae Mot1-301 growth rescue; percent above DMSO median, 100 means doubled; actives 1% (n = 320,000); growth rescue, % at 18.8 µM;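 active means every valid replicate shows activation above 250% relative to neutral control wells; inactive means the rest, any valid replicate at or below 250%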;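 further: OY570 slx delta 5 strain wells were the positive control but not used for scaling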
AHR activator: AHR activators, primary screen, cell-based, luminescence, luciferase reporter, human | AID 2796, 2010 | activation, % at 5 µM | actives 2.5% (n = 320,000) | AHR-responsive luciferase reporter cells; in the data active means activation above about 47%;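 further: 0% = vehicle wells and 100% = reference agonist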
The depositor's hits bear a star; i = inactive; ? = inconclusive; . = no result given. Most compounds without a hit are left out; they make up all but 7.2% or so of the library.

SMILES	ALR H2O2 inh	A1 inh	VLA-4 inh	Efflux pump mplx	SUMO Mot1 rescue	AHR activator
O=C(Nc1ccc(F)cc1)c1ccccc1F	4	-5	9	0	-28	29
O=C(NC1CCCCC1)C(c1ccccn1)N(C(=O)c1csnn1)c1ccccc1F (stereo not given)	-5	0	0	0	-18	1
Oc1ccc(C23CC4CC(CC(C4)C2)C3)cc1O	99*	1	17	0	648*	1
COc1cc(NC(=O)C/C(C)=N/NC(=O)c2cccc(O)c2)c(OC)cc1Cl	-4	-1	i	0	-9	82*
CN1C(=O)CC(NNC(=O)c2ccc(Cl)cc2)C1=O (stereo not given)	90*	0	8	0	1	2
COc1cccc(N2CCN(Cc3nnnn3C3CCCCC3)CC2)c1	89*	0	2	0	12	1
N#Cc1nc(-c2cccc3ccccc23)oc1NCCN1CCOCC1	70	1	18	0	-1	19
CCOc1ccc(NS(=O)(=O)c2ccc(C(=O)N3CCC3)cc2)cc1	.	1	4	1	-12	2
CCc1c(C)sc(NC(=O)C2CCCCC2C(=O)O)c1C(N)=O (stereo not given)	.	0	-8	0	169	2
Cc1ccc(NC(=O)OCC(F)(F)C(F)F)cc1NC(=O)OCC(F)(F)C(F)F	-1	0	-21	0	11	55*
O=C(O)Cc1sc(NCCc2ccccc2)nc1-c1ccc(F)cc1	22	-1	0	0	-11	3
Cc1ccccc1-c1nc(-c2ccc(NC(=O)c3cccs3)cc2)no1	-4	-5	3	0	-11	57*
CC(C)(C)c1nnc2sc(SCC(=O)N3CCCc4ccccc43)nn2c1=O	99*	1	22	0	6	2
Cc1ccc(NC(=O)CN2CCC(NC(=O)c3ccccc3F)CC2)cc1C	-9	1	28	0	-9	0
COC(=O)C(Cc1ccccc1)NC(=O)CCC(=O)NC(C)CCc1ccccc1 (stereo not given)	-6	1	7	0	-14	1
COC(=O)Cc1ccc(O)c(N)c1	95*	0	-2	0	-9	-1
CCOC(=O)C1=C(C)NC(=O)C(C(N)=O)C1c1ccccc1 (stereo not given)	-1	-1	4	0	-9	2
Cc1cccc(-c2n[nH]c(=S)n2C)c1	5	1	6	0	-7	3
Cc1c(Br)c(=O)oc2c(Br)c(O)c(O)cc12	98*	0	20	0	-2	0
O=[N+]([O-])c1cccc(-c2cn(-c3ccccc3)c(=S)[nH]2)c1	2	1	6	0	5	74*
COc1ccc(NC2CC(=O)N(c3cccc([N+](=O)[O-])c3)C2=O)cc1 (stereo not given)	89*	0	-10	0	4	0
CN(C)Cc1c(O)ccc2c(=O)c(-c3ccc(Cl)cc3)coc12	11	0	3	0	-1	66*
Cc1ccc(CNC(=O)c2cc(-c3ccccc3C)nn2CC2CC(c3cccnc3)=NO2)cc1 (stereo not given)	-5	0	6	0	6	0
CCOC(=O)Cn1c(=O)c2c(nc3n2CC(C)CN3Cc2ccccc2)n(C)c1=O (stereo not given)	1	0	-2	1	2	1
CCOC(=O)C1CCCN(C/C=C/c2ccccc2)C1 (stereo not given)	-10	2	-1	0	-7	.
SMILES	ALR H2O2 inh	A1 inh	VLA-4 inh	Efflux pump mplx	SUMO Mot1 rescue	AHR activator
CC(=O)Nc1c(C(=O)c2ccccc2)oc2ccccc12	.	?	2	0	-5	109*
CNc1ccccc(-c2ccc3cc4c(cc3n2)OCO4)c1=O	0	1	-9	0	-4	70*
COC(=O)C1C(O)=C(C=Nc2ccccc2)C(=O)CC1(C)C (stereo not given)	100*	0	4	0	-22	-1
COc1ccccc1CNC(=O)c1ccc(Cl)c(NC2=NC3CS(=O)(=O)CC3S2)c1 (stereo not given)	0	0	23	0	10	-1
Cc1ccc(NC2CCCN(C(=O)c3ccccn3)C2)cc1C (stereo not given)	99*	0	7	0	4	6
O=C(COC(=O)C1CCCCC1)Nc1cccc(Br)c1	0	0	-20	0	18	0
Cc1nnc(SCC(=O)Nc2sccc2C#N)s1	-2	0	-3	0	232	20
Cc1ccccc1-n1c(=S)[nH]c2nc3c(cc2c1=O)CCCC3	98*	0	-1	0	20	4
Nc1ccc(NC(=O)c2cccs2)cc1	98*	-1	3	0	-10	1
O=C(NNS(=O)(=O)c1ccccc1[N+](=O)[O-])c1cccnc1	4	0	13	0	-6	3
COc1cccc2cc(-c3ccnc(=S)[nH]3)oc12	99*	0	-6	0	.	24
COc1cccc(-n2cc3c(=O)n(C)c(=O)n(C)c3c2)c1	-10	-1	-17	0	-2	59*
O=C(CN1CCOCC1)N/N=C/c1cccc2ccccc12	-3	1	2	0	200	6
Cc1nc2ccccc2cc1C(=O)Nc1ccccc1Cl	27	1	2	0	-12	36
Cc1c(Br)c(=O)oc2c(Br)c(O)ccc12	8	0	10	0	26	-1
CCO[C@@H]1OC(C(=O)N2CCN(Cc3ccc4c(c3)OCO4)CC2)=C[C@H](C2CC2)[C@H]1CCCO	-7	0	-5	0	183	-3
O=S(=O)(/N=C(/Nc1ccc(Cl)c(S(=O)(=O)N2CCOCC2)c1)c1ccc(F)cc1)c1ccccc1	-6	-1	-1	0	6	-6
COc1cc(/C=C2/SC(=S)N(CC3CCCO3)C2=O)ccc1O (stereo not given)	.	0	-29	1	71	-1
Cc1cc(OC(=O)c2ccco2)c2c(C)cc(=O)oc2c1	9	1	2	0	3	0
c1ccc(-c2nc(SCc3nc4ccccc4[nH]3)c3oc4ccccc4c3n2)cc1	22	0	-7	0	8	68*
O=C(CN1C(=O)NC2(CCCc3ccccc32)C1=O)NCc1ccco1 (stereo not given)	-6	0	-4	0	8	0
COc1cc(NC(=O)CSc2nc3[nH]c(=O)cc(O)c3s2)cc(OC)c1OC	99*	0	5	0	737	0
CSCC[C@H](NC(=O)[C@H]1CC[C@H](CNC(=O)[C@@H](N)Cc2ccccc2)CC1)C(=O)O	-1	2	-1	0	-9	0
Cc1nc2nc(CNC(=O)OC(C)(C)C)nn2c(C)c1CCC(=O)Nc1ccc2c(c1)OCO2	-7	0	8	0	14	7

Screening results as filed in PubChem BioAssay.
